Inconclusive results are not listed. Unmarked numbers belong to inactive results. The source made the active and inactive calls. The call rests on the fitted dose curve; in most records, active means well fitted curve in the direction sought with a large enough effect; inconclusive means small, poorly fitted or top-dose-only effect, or another doubt; inactive means no such curve, though single readings can be large; an effect the other way counts as inactive or inconclusive.

Here are results for twelve compounds from PubChem BioAssay (NCATS).

One assay has as its system CRL-7250. In words: Cytotoxic Profiling of Annotated Libraries Using Quantitative High-Throughput Screening (AID 1296008). Further: nearly all actives have a fitted effect of over 60% in size. Further: potency means the concentration at half of the fitted maximal effect. On max response: on the % scale 0 is the no-effect control and ±100 the full control effect. As to conditions: Five cell lines viability, CellTiter-Glo ATP luminescence, 48-72 h; max response: stronger effect = lower value. The procedure, abridged: (§1)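 Cytotoxicity was measured as CellTiter-Glo ATP luminescence, read after 10 min at room temperature. Compound treatment of the cells lasted 48 or 72 hr at 37 degrees Celsius in a qHTS format.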
For orientation: Cellular ATP, detected with luciferase, serves as a proxy for viable cell number.

A further assay deals with HEK293. The assay is described as above. The note with it: Five cell lines viability, CellTiter-Glo ATP luminescence, 48-72 h; max response: stronger effect = lower value. The procedure, abridged:
as §1

Assay [1] concerns NIH3T3. The description is as above. As to conditions: Five cell lines viability, CellTiter-Glo ATP luminescence, 48-72 h; max response: stronger effect = lower value. The method, boiled down: as §1
Another assay deals with C33A. The assay can be described thus: Primary qHTS to identify gynecologic anti-cancer compounds using libraries of approved drugs and bioactive compounds (AID 1345084). Further: nearly all actives have a fitted effect of over 55% in size. Further: potency means the concentration at half of the fitted maximal effect. On activity change, negative = cytotoxicity: on the % scale 0 is the no-effect control and ±100 the full control effect. As to conditions: Gynecologic cancer cell panel viability, ATPlite luminescence, 48 h; series mostly up to 57.5 µM. The procedure, abridged: (§2)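 Five-point cytotoxicity, 48 h drug exposure at 37 C, 5% CO2, on cells seeded 16 h beforehand. ATP content read by ATPlite luminescence.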

Another assay relates to CASKI. The assay is described as above. The note with it: Gynecologic cancer cell panel viability, ATPlite luminescence, 48 h; series mostly up to 57.5 µM. The procedure, abridged:
as §2

Another assay concerns Es-2. The description is as above. The note with it: Gynecologic cancer cell panel viability, ATPlite luminescence, 48 h; series mostly up to 57.5 µM. The procedure, abridged: as §2
For another assay, the system named is Hek293T. The assay is described as above. The note with it: Gynecologic cancer cell panel viability, ATPlite luminescence, 48 h, control line for the selectivity index; series mostly up to 57.5 µM. The method, boiled down:
as §2

The test system of a further assay is PA-1. The description is as above. The note with it: Gynecologic cancer cell panel viability, ATPlite luminescence, 48 h; series mostly up to 57.5 µM. The method, boiled down:
as §2

The subject of another assay is HeLa. The description is as above. As to conditions: Gynecologic cancer cell panel viability, ATPlite luminescence, 48 h; series mostly up to 57.5 µM. The method, boiled down:
as §2

For another assay, the system named is JEG-3. The assay is described as above. As to conditions: Gynecologic cancer cell panel viability, ATPlite luminescence, 48 h; series mostly up to 57.5 µM. The procedure, abridged: as §2
A further assay relates to CAOV3. The assay is described as above. The note with it: Gynecologic cancer cell panel viability, ATPlite luminescence, 48 h; series mostly up to 57.5 µM. The method, boiled down:
as §2

The subject of assay [2] is HaCat. In words: Cytotoxic Profiling of Annotated Libraries Using Quantitative High-Throughput Screening (AID 1296008). Further: nearly all actives have a fitted effect of over 60% in size. Further: potency means the concentration at half of the fitted maximal effect. On max response: on the % scale 0 is the no-effect control and ±100 the full control effect. As to conditions: Five cell lines viability, CellTiter-Glo ATP luminescence, 48-72 h; max response: stronger effect = lower value. The procedure, abridged: as §1
The subject of the next assay is KB-3-1. Described as above. As to conditions: Five cell lines viability, CellTiter-Glo ATP luminescence, 48-72 h; max response: stronger effect = lower value. The procedure, abridged: as §1
The test system of assay [3] is HACAT. In words: qHTS assay to identify novel small-molecules to repurpose for Merkel cell carcinoma treatment (AID 1296009). Further: nearly all actives have a fitted effect of over 60% in size. As to conditions: MCC and control cell lines, CellTiter-Glo viability, 72 h; at 44.8 µM (top of the series) unless noted. The method, boiled down:
(§3)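 Cell viability, measured as CellTiter-Glo luminescence, was normalized between DMSO and no-cell wells. The cells had been exposed to 8- or 11-point compound dilutions for 72 hr at 37 degree celsius.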
On the technique in general: Quantitative high-throughput screening tests each substance at several concentrations.

The test system of assay [4] is NIH3T3. The assay is described as above. As to conditions: MCC and control cell lines, CellTiter-Glo viability, 72 h; series mostly up to 44.8 µM. The procedure, abridged:
as §3

The test system of another assay is OV90. In words: Primary qHTS to identify gynecologic anti-cancer compounds using libraries of approved drugs and bioactive compounds (AID 1345084). Further: nearly all actives have a fitted effect of over 55% in size. Further: potency means the concentration at half of the fitted maximal effect. On activity change, negative = cytotoxicity: on the % scale 0 is the no-effect control and ±100 the full control effect. The note with it: Gynecologic cancer cell panel viability, ATPlite luminescence, 48 h; series mostly up to 57.5 µM. The method, boiled down: as §2

With `CC1CCCC[C@H]2C(=O)C=C[C@H](O)[C@@H]2CC(=O)O1` (stereo partly specified), the Potency with CRL-7250 was 8.2 µM (active); in the assay on HEK293, 1.64 µM (active); with NIH3T3 [1], 18.4 µM (active); in the assay on C33A, 20 µM (active); with Es-2, 10 µM (active); in the assay with Hek293T, 15.8 µM (active). The Potency in the assay on PA-1 is 10 µM (active). Besides, in the assay with CASKI, the Potency result was “inactive”.

Take `C=C1C(=O)O[C@@H]2[C@H]3C(C)=CC(=O)C3=C(C)CC[C@@H]12`: the Potency in the assay with CRL-7250 was 7.31 µM (active); with HEK293, 2.06 µM (active). Moreover, in the assay on HeLa, the Potency entry was “inactive”.

Consider `C=CC(=O)Nc1cccc(Nc2nc(Nc3ccc(OCCOC)cc3)ncc2F)c1`, for which the Potency is 5.17 µM (active) in the assay with CRL-7250; 8.2 µM (active) in the assay on HEK293; 5.8 µM (active) with NIH3T3 [1]; 11.2 µM (active) in the assay with HeLa; 10 µM (active) with PA-1. In addition, the Potency entry with JEG-3 is “inactive”.

Turning to `Cn1nc(-c2ccc(C(F)(F)F)cc2)nc2c(=O)n(C)c(=O)nc1-2`, the Potency with CRL-7250 is 14.6 µM (active); in the assay on HEK293, 6.51 µM (active); in the assay with NIH3T3 [1] it was 1.3 µM (active); in the assay with CAOV3, 10 µM (active); in the assay with Es-2, 15.8 µM (active); in the assay on HeLa it was 20 µM (active). The values for the Potency in the assay with JEG-3 and in the assay with PA-1 were 10 µM (active) and 5.01 µM (active), respectively.

Turning to `C=CC(=O)N1CC(N2CCN(C(=O)CNc3cc(C4CC4)c(Cl)cc3O)CC2)C1`, the compound was classed as inactive in the assay on CRL-7250, in the assay on HaCat [2], with KB-3-1, with NIH3T3 [1] and in the assay with HACAT [3]. For the same compound, the Potency result in the assay with NIH3T3 [4], in the assay on C33A, in the assay with CAOV3, in the assay on CASKI, with Es-2 and in the assay with HeLa was “inactive” throughout. In addition, the Potency entry in the assay on Hek293T, in the assay with JEG-3 and in the assay with OV90 was “inactive” throughout.

On to `CC(C)S(=O)(=O)Nc1ccc(F)c(C(=O)c2c[nH]c3ncc(-c4cccnc4)cc23)c1F`, for which the values for the Potency with CRL-7250 and in the assay with HEK293 were 18.4 µM (active) and 14.6 µM (active), respectively. Besides, the Potency entry with C33A, with CASKI, in the assay on Hek293T and in the assay on JEG-3 was “inactive” in each case.

On to `C[C@@H]1O[C@@H](O[C@H]2[C@H](OC(=O)[C@]34CCC(C)(C)C[C@H]3C3=CCC5[C@@]6(C)C[C@H](O)[C@H](O[C@@H]7O[C@H](CO)[C@@H](O)[C@H](O)[C@H]7O)[C@](CO)(C(=O)O)C6CC[C@@]5(C)[C@]3(C)C[C@H]4O)OC[C@H](O)[C@@H]2O)[C@H](O)[C@H](O)[C@H]1O[C@@H]1OC[C@@H](O)[C@H](O[C@@H]2OC[C@](O)(CO)[C@H]2O)[C@H]1O` (stereo partly specified), for which the Potency was 1.38 µM (active) in the assay on CRL-7250, 0.692 µM (active) in the assay with HEK293 and 2.82 µM (active) with Es-2. The activity change, negative = cytotoxicity is -2.46% [at 6.55 µM] in the assay on CAOV3, -28.8% [at 6.55 µM] in the assay on CASKI and -28.6% [at 6.55 µM] in the assay with OV90.

`C=C1C(=O)O[C@@H]2[C@H]1CC(=O)[C@H](C)[C@@](O)(C(=O)/C=C/C)[C@H]2OC(=O)C(C)CC` (stereo partly specified): the Potency with CRL-7250 was 7.18 µM (active); in the assay on HEK293, 2.86 µM (active); in the assay on NIH3T3 [1], 4.04 µM (active); in the assay on CASKI, 10 µM (active); in the assay with Hek293T it was 10 µM (active); with PA-1, 11.2 µM (active). Moreover, the Potency result with HeLa, with JEG-3 and with OV90 was “inactive” throughout.

For `COC(=O)CC1OC(C)C2=C(O)c3c(O)cccc3C(=O)C23OC13` (stereo unspecified), the Potency in the assay on CRL-7250 was 4.04 µM (active); in the assay with HEK293, 2.86 µM (active); with C33A it was 12.6 µM (active); with CAOV3 it was 3.55 µM (active); with Es-2, 10 µM (active); with Hek293T it was 10 µM (active). Besides, the Potency is 10 µM (active) with OV90 and 3.98 µM (active) in the assay on PA-1.

`COc1cc(C(N)=O)nc(-c2ccccn2)c1O`: the max response with CRL-7250 was -12.9%; in the assay with HEK293, -3.89%; with NIH3T3 [1], -4.41%. Besides, the Potency entry in the assay on C33A, in the assay on Es-2, in the assay with HeLa, in the assay with Hek293T, in the assay with JEG-3 and in the assay on OV90 was “inactive” throughout. The Potency entry with PA-1 is “inactive”.

On to `Fc1ccc2[nH]ccc2c1-c1nc(N2CCOCC2)c2sc(CN3CCN(CC4CC4)CC3)cc2n1`, for which the max response in the assay with CRL-7250 was -20.6%. Also, the Potency was 18.4 µM (active) in the assay on HEK293 and 20 µM (active) with JEG-3. Moreover, the Potency result in the assay with Es-2 and in the assay with HeLa was “inactive” throughout.

For `C[C@H](Nc1ncnc2nc[nH]c12)c1cc2cccc(Cl)c2c(=O)n1-c1ccccc1`, the results for the max response in the assay with CRL-7250 and in the assay with HEK293 were -26.4% and -90.1%, respectively. Moreover, the Potency in the assay with NIH3T3 [1] is 4.61 µM (active). For the same compound, the Potency entry with CAOV3, in the assay on Es-2, in the assay with HeLa, with JEG-3 and in the assay on OV90 was “inactive” in each case.
